Source: PubChem BioAssay (NCI)
This is part of a sample that, as a whole, favours compounds with a hit. Of some 83,000 tested, about 20% had one in any assay.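 Results are percent growth after 48 hours of single-concentration exposure. 100 means growth as in untreated cells, lower positive values show inhibition; negative values down to -100 show cell death.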 Unmarked numbers belong to inactive results. The source made the active and inactive calls. The calls were made as follows: active = growth percent below 10; inactive = the rest.

Experiments:
Assay in all cases: NCI-60 one-dose screen, 48 h (100 = growth as untreated, 0 = no growth, -100 = all killed)
Details in all cases: 10 µM unless noted
SR leukemia = test system: SR leukemia
RPMI-8226 leukemia = test system: RPMI-8226 leukemia
OVCAR-8 ovarian = test system: OVCAR-8 ovarian
OVCAR-5 ovarian = test system: OVCAR-5 ovarian
OVCAR-4 ovarian = test system: OVCAR-4 ovarian
SK-OV-3 ovarian = test system: SK-OV-3 ovarian
IGROV1 ovarian = test system: IGROV1 ovarian
OVCAR-3 ovarian = test system: OVCAR-3 ovarian
HS 578T breast = test system: HS 578T breast
NCI/ADR-RES ovarian = test system: NCI/ADR-RES ovarian
T-47D breast = test system: T-47D breast
MDA-MB-435 melanoma = test system: MDA-MB-435 melanoma
SW-620 colon = test system: SW-620 colon
MCF7 breast = test system: MCF7 breast
HCT-116 colon = test system: HCT-116 colon
HCC-2998 colon = test system: HCC-2998 colon
KM12 colon = test system: KM12 colon
MDA-MB-468 breast = test system: MDA-MB-468 breast
BT-549 breast = test system: BT-549 breast

Structure (SMILES) | growth (SR leukemia) | growth (RPMI-8226 leukemia) | growth (OVCAR-8 ovarian) | growth (OVCAR-5 ovarian) | growth (OVCAR-4 ovarian) | growth (SK-OV-3 ovarian) | growth (IGROV1 ovarian) | growth (OVCAR-3 ovarian) | growth (HS 578T breast) | growth (NCI/ADR-RES ovarian) | growth (T-47D breast) | growth (MDA-MB-435 melanoma) | growth (SW-620 colon) | growth (MCF7 breast) | growth (HCT-116 colon) | growth (HCC-2998 colon) | growth (KM12 colon) | growth (MDA-MB-468 breast) | growth (BT-549 breast)
CC[C@]12C=CCN3CC[C@@]4(c5ccc(OC)cc5N(C)[C@H]4[C@@](O)(C(=O)OC)[C@@H]1OC(=O)CCC[P+](c1ccc(OC)cc1)(c1ccc(OC)cc1)c1ccc(OC)cc1)[C@@H]32 | 15% | -45.5% (active) | -86.2% (active) | -96.5% (active) | -75.3% (active) | -85.1% (active) | -92.1% (active) | -73.6% (active) | -65.4% (active) | 79.9% | -61.4% (active) | -76.9% (active) | -82.4% (active) | -83% (active) | -68.8% (active) | -89.7% (active) | -65.3% (active) | -92.1% (active) | –
CC(C)CN1C(=O)/C(=C\C(=O)c2cc3ccccc3oc2=O)c2ccccc21 | 34.6% | 85.4% | 97.7% | 111% | 87.3% | 104% | 87.7% | 51.1% | 102% | 95.8% | 44.7% | 98.8% | 41% | 58.1% | 91.2% | 118% | 103% | 32.6% | –
Cc1nn(-c2ccccc2)c2nc(C)n(CC(=O)N/N=C/c3ccccc3O)c(=O)c12 | 54.7% | 29.1% | 22% | 46.6% | 31.2% | 25% | 24.2% | 51.3% | 55.4% | 16.7% | 16.1% | 34.7% | 18.9% | 7.8% (active) | 24.6% | 27.4% | 31% | -23.3% (active) | –
O=C(c1cc2cc(OCCCN3CCC3)ccc2[nH]1)N1C[C@@H](CCl)c2c1cc(OCc1ccccc1)c1ccccc21 | -9.25% (active) | -37.1% (active) | -37.6% (active) | -76.9% (active) | -57.7% (active) | -9.06% (active) | -53.8% (active) | -29.5% (active) | -8.06% (active) | -34.9% (active) | -11.6% (active) | -78.8% (active) | 0.696% (active) | -9.07% (active) | -80.6% (active) | -77.1% (active) | -5.46% (active) | -76.3% (active) | –
Cc1ccc(C(C)C)cc1Oc1cccc(-c2c(-c3ccc(C(F)(F)F)cc3)ncn2C2CCNCC2)n1 | -75.5% (active) | -59% (active) | -66.9% (active) | -69.5% (active) | -89% (active) | -93.7% (active) | -91.5% (active) | -69.2% (active) | -63.1% (active) | -83% (active) | -83.6% (active) | -93.4% (active) | -85.5% (active) | -85.3% (active) | -94.3% (active) | -85.4% (active) | -79.5% (active) | -90.3% (active) | –
COc1cc(NC(=O)C(C)C)ccc1C(=O)NC(=S)Nc1ccc(S(N)(=O)=O)cc1 | 111% | 107% | 79.3% | 110% | 98.5% | 112% | 97.2% | 92% | 86.2% | 102% | 99.5% | 106% | 107% | 101% | 106% | 116% | – | 123% | –
COc1ccc(-c2nc3ccccc3n2CC(=O)N=Nc2c(O)[nH]c3ccc(Br)cc23)cc1 | 7.92% (active) | 79.1% | 71.1% | 113% | 91.3% | 96.8% | 60.3% | 48.7% | 68.7% | 78.9% | – | 23.3% | 83% | 43.7% | 51.9% | 108% | 71.1% | 56.1% | 53.3%
COC(=O)c1cc(C(=O)C(Br)Br)n2c1ccc1c3ccccc3ccc12 | 13.6% | 54.6% | 38.6% | 64.4% | 48.8% | 75.4% | 32.1% | 77% | 44.3% | 70.3% | 1.99% (active) | 79% | 45.2% | 5.77% (active) | 49.6% | 43.5% | 39.7% | -8.15% (active) | –
Cn1cc(-c2cc3nc(-c4c[nH]c5ccccc45)cc(N)n3n2)c2ccccc21 | 8.18% (active) | -21.9% (active) | -73.6% (active) | -39.4% (active) | -39.9% (active) | 43.2% | -77.5% (active) | -76.3% (active) | -9.04% (active) | -37.8% (active) | -69.4% (active) | -81.8% (active) | -77.1% (active) | -67.4% (active) | -74.2% (active) | -78.2% (active) | – | -53.9% (active) | –
COC(=O)c1c(C(=O)OC)c2c3ccccc3c3ccccc3n2c1C(=O)C(F)(F)F | 81.8% | 97.6% | 99.6% | 99.2% | 94.7% | 107% | 82.9% | 112% | 99.2% | 93.7% | – | 102% | 97.1% | 91.6% | 98.7% | 122% | 106% | – | 106%
CCCCN1C(=O)/C(=C\C(=O)c2cc3ccccc3oc2=O)c2ccccc21 | -2.51% (active) | 23.7% | 67.3% | 96.7% | 83.9% | 110% | 70.2% | 34.3% | 75.6% | 67.5% | 23.6% | 84.2% | -47.6% (active) | 41% | 51.3% | 93.9% | – | 18.1% | –
Cc1ccc(-c2cc(-c3ccccc3)[nH]c(=O)c2C#N)cc1 | 73.3% | 76.7% | 93.5% | 109% | 94.1% | 107% | 91.9% | 98.4% | 84.6% | 82.3% | 73.5% | 107% | 97.8% | 75.1% | 94.3% | 114% | 91.2% | 89.4% | –
CCCCCCCCc1ccc(C(=O)Nc2cccc(O)c2)cc1 | 29.8% | 35% | 83% | 100% | 78.8% | 109% | 85.6% | 91.2% | 81.4% | 59% | 67.7% | 50.5% | 93.5% | 60.3% | 65% | 109% | 54.3% | 90.9% | –
Cc1ccc(C2CC(c3ccc(NC(=O)Nc4ccccc4)cc3)=NN2c2ccc(S(C)(=O)=O)cc2)cc1 (centres undefined) | 15.5% | -0.47% (active) | 7.91% (active) | -51.3% (active) | 17.6% | 26.8% | -28.1% (active) | -2.63% (active) | 21.3% | -35.3% (active) | 11.9% | -7.07% (active) | -42.6% (active) | -34.3% (active) | -36.5% (active) | -80.7% (active) | -2.32% (active) | -1.05% (active) | –
Cn1cc(-c2cc3nc(-c4cn(C)c5ncccc45)cc(N)n3n2)c2cc(F)ccc21 | -31.3% (active) | 38.1% | 11.5% | 47.9% | 20.2% | 24.4% | 31.9% | 43.9% | 47.2% | 28.3% | 37.8% | 83.1% | 61% | 68.2% | 10.2% | 39.8% | 61.8% | 7.65% (active) | –
C/C(=N\Nc1ccc(S(N)(=O)=O)cc1)c1cnn(-c2cc(=O)[nH]c3ccc(Br)cc23)c1C | 4.11% (active) | 74.3% | 80.5% | 81.4% | 67.7% | 69.2% | 56.9% | 56.2% | 28.4% | 90.1% | 17.5% | 4.39% (active) | 75.7% | 23.1% | 58.5% | 73.4% | 53.7% | -10.8% (active) | –
